Assay in all cases: DAPPL (digital affinity profiling via proximity ligation, sequencing); 10 mM Tris-HCl pH 7.5, 50 mM NaCl, 1 mM DTT, 4% glycerol, room temperature, 30 min; GST-TFs on glutathione beads, 16-mer random dsDNA library, 0.1% formaldehyde crosslink after washing; high values mean tight binding
One test has as its target T1, FEV (Homo sapiens, UniProt Q99581 1-238).
T1 sequence: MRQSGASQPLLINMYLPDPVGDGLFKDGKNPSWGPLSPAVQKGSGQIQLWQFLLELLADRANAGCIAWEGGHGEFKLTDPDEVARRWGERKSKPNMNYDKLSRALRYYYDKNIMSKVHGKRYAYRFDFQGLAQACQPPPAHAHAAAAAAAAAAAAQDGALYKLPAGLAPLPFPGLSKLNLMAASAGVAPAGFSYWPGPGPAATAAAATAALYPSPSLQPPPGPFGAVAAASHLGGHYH
To be noted: protein: recombinant; tags: N-terminal GST; dsDNA, one strand shown. A digest of the protocol:
(§1)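 In yeast, human transcription factors were expressed with a GST fusion, then pulled down on glutathione beads and given DNA barcodes. Pooled with a tag-only sample, they were exposed to 200 nmole of a 16-mer random double-stranded DNA library (Tris/NaCl/DTT/glycerol buffer, room temperature, 30 min), washed, crosslinked with 0.1% formaldehyde, proximity-ligated using BsaI/T4 ligase for 1 h at 37 °C, PCR-amplified and read on an Illumina NextSeq500. Each hexamer's frequency of reads for a factor, divided by the matching frequency for the tag-only sample, gives the binding signal.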

In a further test the target is ETV5 (Homo sapiens, UniProt P41161 1-510). Conditions: protein: recombinant; tags: N-terminal GST; dsDNA, one strand shown. A digest of the protocol:
as §1

Another test deals with HSF1 (Homo sapiens, UniProt Q00613 1-529). Conditions: protein: recombinant; tags: N-terminal GST; chain copies: 3; dsDNA, one strand shown. A digest of the protocol: as §1
A further test has as its target T2, SPIC (Homo sapiens, UniProt Q8N5J4 1-248).
T2 sequence: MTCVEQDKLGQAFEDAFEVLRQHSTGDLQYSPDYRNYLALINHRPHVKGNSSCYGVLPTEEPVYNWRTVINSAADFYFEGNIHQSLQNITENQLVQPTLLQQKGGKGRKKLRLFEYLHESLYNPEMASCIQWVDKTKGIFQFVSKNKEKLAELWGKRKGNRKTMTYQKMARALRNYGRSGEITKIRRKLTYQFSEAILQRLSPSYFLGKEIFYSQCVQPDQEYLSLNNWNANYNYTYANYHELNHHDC
Conditions: protein: recombinant; tags: N-terminal GST; dsDNA, one strand shown. The method in brief: as §1

The next test concerns the target ELF4 (Homo sapiens, UniProt Q99607 1-663). To be noted: protein: recombinant; tags: N-terminal GST; dsDNA, one strand shown. The method in brief:
as §1

The target of another test is T3, ELK4 (Homo sapiens, UniProt P28324-2 1-405).
T3 sequence: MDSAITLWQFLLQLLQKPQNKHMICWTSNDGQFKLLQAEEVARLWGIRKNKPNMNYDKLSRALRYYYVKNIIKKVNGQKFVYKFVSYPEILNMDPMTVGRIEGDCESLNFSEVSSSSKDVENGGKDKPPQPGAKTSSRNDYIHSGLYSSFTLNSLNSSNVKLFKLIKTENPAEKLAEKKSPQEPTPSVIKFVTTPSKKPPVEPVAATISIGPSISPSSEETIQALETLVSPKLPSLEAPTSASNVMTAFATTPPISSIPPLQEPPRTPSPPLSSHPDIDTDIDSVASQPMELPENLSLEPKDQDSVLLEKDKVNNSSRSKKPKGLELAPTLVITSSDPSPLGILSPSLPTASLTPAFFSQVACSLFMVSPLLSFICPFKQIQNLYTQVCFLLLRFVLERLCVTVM
Conditions: protein: recombinant; tags: N-terminal GST; dsDNA, one strand shown. The method in brief: as §1

A further test addresses T4, ETV2 (Homo sapiens, UniProt O00321 1-342).
T4 sequence: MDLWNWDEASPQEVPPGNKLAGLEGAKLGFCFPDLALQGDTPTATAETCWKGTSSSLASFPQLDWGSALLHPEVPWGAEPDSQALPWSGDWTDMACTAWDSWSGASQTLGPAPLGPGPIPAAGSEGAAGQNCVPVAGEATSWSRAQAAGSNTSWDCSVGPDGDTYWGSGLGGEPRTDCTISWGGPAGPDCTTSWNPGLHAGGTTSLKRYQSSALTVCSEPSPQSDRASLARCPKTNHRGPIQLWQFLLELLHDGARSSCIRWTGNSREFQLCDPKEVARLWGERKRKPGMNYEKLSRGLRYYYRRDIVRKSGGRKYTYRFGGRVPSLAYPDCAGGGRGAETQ
To be noted: protein: recombinant; tags: N-terminal GST; dsDNA, one strand shown. The method in brief:
as §1

For the next test, the target named is T5, ELF3 (Homo sapiens, UniProt P78545 1-371).
T5 sequence: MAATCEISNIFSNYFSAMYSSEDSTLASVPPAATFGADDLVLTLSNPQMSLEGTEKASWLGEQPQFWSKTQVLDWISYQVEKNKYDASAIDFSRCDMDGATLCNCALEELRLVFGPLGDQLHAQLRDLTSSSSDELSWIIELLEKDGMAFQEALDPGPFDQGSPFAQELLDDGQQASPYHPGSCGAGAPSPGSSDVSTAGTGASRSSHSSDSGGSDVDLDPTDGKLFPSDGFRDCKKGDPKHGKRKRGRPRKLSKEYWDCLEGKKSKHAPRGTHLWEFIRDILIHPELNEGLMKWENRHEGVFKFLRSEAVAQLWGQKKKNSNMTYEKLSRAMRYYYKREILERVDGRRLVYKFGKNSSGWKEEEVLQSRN
Conditions: protein: recombinant; tags: N-terminal GST; dsDNA, one strand shown. A digest of the protocol:
as §1

Another test concerns the target CRX (Homo sapiens, UniProt O43186 1-299). Conditions: protein: recombinant; tags: N-terminal GST; dsDNA, one strand shown. The method in brief:
as §1

The target in a further test is ETV1 (Homo sapiens, UniProt P50549 1-477). To be noted: protein: recombinant; tags: N-terminal GST; dsDNA, one strand shown. The method in brief: as §1
Another test addresses T6, ERF (Homo sapiens, UniProt P50548 1-548).
T6 sequence: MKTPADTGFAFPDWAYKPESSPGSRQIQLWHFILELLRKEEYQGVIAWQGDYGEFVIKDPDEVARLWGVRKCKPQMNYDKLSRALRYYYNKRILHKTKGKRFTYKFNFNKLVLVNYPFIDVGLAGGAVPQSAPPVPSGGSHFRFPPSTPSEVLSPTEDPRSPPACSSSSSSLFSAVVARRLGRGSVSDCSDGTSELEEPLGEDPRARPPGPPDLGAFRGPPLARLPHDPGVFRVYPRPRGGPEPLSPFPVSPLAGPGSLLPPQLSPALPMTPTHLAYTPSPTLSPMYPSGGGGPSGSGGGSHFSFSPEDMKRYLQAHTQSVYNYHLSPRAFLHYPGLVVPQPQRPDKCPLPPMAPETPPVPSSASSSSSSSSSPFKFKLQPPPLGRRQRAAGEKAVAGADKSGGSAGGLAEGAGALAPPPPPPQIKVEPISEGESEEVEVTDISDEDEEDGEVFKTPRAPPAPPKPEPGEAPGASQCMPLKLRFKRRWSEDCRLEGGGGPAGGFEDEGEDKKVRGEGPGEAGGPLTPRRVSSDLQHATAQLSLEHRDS
To be noted: protein: recombinant; tags: N-terminal GST; dsDNA, one strand shown. A digest of the protocol: as §1

A further test deals with T7, ETV3L (Homo sapiens, UniProt Q6ZN32 1-361).
T7 sequence: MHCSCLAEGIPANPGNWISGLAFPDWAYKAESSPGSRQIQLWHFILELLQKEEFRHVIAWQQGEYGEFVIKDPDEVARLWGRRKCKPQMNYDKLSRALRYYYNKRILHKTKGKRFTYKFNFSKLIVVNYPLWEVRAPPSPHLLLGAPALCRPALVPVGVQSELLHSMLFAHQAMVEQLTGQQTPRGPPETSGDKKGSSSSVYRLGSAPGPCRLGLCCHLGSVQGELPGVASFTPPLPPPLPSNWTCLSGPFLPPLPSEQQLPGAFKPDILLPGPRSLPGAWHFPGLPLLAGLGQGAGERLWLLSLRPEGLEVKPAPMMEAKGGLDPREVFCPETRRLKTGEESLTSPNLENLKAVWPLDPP
To be noted: protein: recombinant; tags: N-terminal GST; dsDNA, one strand shown. A digest of the protocol:
as §1

A further test addresses T8, ETS2 (Homo sapiens, UniProt P15036 1-469).
T8 sequence: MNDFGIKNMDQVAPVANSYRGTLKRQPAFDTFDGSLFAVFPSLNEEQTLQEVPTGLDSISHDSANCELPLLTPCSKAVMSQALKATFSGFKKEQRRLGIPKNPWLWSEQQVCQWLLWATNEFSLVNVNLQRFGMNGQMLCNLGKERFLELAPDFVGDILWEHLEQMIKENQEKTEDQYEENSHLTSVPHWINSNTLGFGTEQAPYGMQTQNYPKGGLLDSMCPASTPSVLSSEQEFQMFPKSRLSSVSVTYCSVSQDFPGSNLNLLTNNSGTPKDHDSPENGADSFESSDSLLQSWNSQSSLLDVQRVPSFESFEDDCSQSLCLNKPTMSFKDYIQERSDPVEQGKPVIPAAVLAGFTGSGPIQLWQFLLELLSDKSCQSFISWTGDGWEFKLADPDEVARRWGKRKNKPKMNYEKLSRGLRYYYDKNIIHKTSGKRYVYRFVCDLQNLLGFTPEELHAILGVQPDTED
Conditions: protein: recombinant; tags: N-terminal GST; dsDNA, one strand shown. The method in brief:
as §1

The target of the next test is T9, SPDEF (Homo sapiens, UniProt O95238 1-335).
T9 sequence: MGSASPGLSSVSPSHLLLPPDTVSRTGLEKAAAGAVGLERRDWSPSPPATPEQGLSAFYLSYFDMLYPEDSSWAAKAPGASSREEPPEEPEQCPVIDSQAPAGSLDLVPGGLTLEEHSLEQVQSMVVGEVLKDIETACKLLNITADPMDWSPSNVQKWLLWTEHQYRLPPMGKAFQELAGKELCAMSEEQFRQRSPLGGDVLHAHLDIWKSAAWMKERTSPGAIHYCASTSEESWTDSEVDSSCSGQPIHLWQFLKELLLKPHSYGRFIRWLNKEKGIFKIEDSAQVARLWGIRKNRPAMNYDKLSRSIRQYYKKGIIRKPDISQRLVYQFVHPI
To be noted: protein: recombinant; tags: N-terminal GST; dsDNA, one strand shown. A digest of the protocol: as §1

The target in another test is T10, ETV7 (Homo sapiens, UniProt Q9Y603 1-341).
T10 sequence: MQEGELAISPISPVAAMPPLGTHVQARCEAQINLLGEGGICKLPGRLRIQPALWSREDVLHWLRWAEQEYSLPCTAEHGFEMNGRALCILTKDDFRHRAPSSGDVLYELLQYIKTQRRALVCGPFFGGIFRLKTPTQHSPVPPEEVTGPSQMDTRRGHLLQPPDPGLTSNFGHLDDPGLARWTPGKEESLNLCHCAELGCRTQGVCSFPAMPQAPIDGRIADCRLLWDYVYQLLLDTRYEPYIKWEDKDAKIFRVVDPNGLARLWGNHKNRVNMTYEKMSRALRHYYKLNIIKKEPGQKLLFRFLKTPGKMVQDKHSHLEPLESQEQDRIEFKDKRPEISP
To be noted: protein: recombinant; tags: N-terminal GST; dsDNA, one strand shown. The method in brief:
as §1

The target in a further test is T11, ELF5 (Homo sapiens, UniProt Q9UKW6-2 1-255).
T11 sequence: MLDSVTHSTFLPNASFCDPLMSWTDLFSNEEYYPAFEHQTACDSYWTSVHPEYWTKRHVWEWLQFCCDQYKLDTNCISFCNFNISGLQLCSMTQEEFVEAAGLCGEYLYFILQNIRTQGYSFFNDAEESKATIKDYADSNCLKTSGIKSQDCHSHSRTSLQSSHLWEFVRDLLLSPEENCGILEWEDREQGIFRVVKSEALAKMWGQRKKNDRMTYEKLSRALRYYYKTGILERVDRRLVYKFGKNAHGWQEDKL
To be noted: protein: recombinant; tags: N-terminal GST; dsDNA, one strand shown. A digest of the protocol:
as §1

Another test concerns the target T12, ETV3 (Homo sapiens, UniProt P41162-2 1-143).
T12 sequence: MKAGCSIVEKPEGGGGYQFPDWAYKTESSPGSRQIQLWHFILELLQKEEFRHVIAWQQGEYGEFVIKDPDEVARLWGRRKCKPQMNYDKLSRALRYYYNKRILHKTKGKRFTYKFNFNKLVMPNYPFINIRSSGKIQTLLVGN
Conditions: protein: recombinant; tags: N-terminal GST; dsDNA, one strand shown. A digest of the protocol:
as §1

For another test, the target named is ETV6 (Homo sapiens, UniProt P41212 1-452). To be noted: protein: recombinant; tags: N-terminal GST; dsDNA, one strand shown. A digest of the protocol:
as §1

Sequence of ETV5 (P41161 whole entry): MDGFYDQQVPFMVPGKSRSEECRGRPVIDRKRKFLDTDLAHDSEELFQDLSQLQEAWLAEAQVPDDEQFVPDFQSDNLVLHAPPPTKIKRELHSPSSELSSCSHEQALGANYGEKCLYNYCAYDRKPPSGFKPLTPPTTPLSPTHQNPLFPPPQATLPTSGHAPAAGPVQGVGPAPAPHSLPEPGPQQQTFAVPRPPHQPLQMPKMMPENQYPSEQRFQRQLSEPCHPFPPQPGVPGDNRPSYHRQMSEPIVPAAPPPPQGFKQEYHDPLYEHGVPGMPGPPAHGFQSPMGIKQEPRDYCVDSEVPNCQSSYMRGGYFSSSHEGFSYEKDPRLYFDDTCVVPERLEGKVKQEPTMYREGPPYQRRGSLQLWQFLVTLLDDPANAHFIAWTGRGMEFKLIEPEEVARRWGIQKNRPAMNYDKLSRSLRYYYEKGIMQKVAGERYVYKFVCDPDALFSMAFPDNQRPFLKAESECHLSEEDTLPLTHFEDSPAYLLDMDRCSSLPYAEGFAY
Sequence of HSF1 (Q00613 whole entry): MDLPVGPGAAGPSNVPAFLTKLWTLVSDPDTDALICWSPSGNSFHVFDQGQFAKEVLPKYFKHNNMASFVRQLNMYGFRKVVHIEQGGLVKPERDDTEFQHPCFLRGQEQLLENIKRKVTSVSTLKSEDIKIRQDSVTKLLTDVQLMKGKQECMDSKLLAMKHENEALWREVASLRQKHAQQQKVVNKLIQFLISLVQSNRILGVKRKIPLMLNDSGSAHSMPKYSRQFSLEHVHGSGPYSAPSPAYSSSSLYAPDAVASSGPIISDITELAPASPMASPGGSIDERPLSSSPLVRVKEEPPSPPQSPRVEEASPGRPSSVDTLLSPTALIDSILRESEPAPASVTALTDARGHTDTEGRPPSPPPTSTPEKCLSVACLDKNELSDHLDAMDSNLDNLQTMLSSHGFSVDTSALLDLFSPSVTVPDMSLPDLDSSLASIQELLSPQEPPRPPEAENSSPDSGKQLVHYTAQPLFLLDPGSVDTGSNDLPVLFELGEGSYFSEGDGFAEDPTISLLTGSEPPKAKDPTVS
Sequence of ETV1 (P50549 whole entry): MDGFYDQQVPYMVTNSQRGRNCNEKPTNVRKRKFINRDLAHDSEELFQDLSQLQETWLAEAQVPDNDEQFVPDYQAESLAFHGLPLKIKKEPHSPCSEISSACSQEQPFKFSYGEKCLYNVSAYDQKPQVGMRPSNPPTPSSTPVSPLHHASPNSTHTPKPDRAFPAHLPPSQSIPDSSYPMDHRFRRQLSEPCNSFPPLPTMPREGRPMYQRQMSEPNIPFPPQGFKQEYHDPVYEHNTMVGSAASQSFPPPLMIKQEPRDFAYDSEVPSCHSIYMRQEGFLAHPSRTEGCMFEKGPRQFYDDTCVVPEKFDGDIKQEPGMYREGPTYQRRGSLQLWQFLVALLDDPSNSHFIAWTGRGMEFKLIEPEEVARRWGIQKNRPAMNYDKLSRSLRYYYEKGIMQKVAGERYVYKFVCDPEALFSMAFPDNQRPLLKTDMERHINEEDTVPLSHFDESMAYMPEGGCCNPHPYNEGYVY
Sequence of CRX (O43186 whole entry): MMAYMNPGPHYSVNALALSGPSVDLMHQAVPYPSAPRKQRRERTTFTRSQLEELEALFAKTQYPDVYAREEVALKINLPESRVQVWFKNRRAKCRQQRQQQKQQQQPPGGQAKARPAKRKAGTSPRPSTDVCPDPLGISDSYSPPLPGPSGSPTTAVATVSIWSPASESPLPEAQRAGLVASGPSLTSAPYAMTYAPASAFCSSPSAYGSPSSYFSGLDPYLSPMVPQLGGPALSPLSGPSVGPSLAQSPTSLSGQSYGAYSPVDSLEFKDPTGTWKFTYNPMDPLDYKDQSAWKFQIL
Sequence of ELF4 (Q99607 whole entry): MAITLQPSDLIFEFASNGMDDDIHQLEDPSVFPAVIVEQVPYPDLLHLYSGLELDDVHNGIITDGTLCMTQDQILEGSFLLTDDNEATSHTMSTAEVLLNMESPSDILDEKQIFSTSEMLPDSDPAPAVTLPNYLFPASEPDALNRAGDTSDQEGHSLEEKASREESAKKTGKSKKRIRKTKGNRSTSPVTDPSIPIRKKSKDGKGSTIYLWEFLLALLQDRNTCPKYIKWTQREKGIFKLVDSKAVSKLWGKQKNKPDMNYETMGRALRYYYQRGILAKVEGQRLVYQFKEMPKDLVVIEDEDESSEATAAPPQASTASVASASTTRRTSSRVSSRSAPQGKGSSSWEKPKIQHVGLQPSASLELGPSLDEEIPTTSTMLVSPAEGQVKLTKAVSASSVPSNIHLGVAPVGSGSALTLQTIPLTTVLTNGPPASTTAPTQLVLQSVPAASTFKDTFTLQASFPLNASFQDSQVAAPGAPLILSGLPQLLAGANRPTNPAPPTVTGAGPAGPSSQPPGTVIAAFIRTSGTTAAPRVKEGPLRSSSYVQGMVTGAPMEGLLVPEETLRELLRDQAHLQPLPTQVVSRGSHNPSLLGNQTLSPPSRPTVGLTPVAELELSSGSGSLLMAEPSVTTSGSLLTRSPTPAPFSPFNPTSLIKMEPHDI
Sequence of ETV6 (P41212 whole entry): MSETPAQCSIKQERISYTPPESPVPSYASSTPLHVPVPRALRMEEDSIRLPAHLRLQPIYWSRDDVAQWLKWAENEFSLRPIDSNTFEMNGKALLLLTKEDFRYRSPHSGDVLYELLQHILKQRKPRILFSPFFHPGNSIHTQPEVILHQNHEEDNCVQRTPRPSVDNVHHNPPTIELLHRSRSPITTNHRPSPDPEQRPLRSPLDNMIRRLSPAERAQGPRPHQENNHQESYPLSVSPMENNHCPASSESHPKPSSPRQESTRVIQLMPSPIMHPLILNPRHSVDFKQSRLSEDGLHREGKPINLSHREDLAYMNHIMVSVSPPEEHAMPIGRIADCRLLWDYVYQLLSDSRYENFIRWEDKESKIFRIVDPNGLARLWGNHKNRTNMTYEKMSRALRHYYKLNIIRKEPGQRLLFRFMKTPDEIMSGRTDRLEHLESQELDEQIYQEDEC

As to CCGTTT, the binding signal in the test with FEV was 1.48 fold enrichment (6-mer frequency, TF over GST control); in the test with ETV5, 1.44 fold enrichment (6-mer frequency, TF over GST control); with HSF1 it was 1.12 fold enrichment (6-mer frequency, TF over GST control); in the test with SPIC, 1.44 fold enrichment (6-mer frequency, TF over GST control); with ELF4, 1.36 fold enrichment (6-mer frequency, TF over GST control); with ELK4, 1.33 fold enrichment (6-mer frequency, TF over GST control). The binding signal is 1.31 fold enrichment (6-mer frequency, TF over GST control) with ETV2; 1.44 fold enrichment (6-mer frequency, TF over GST control) with ELF3; 1.06 fold enrichment (6-mer frequency, TF over GST control) with CRX; 1.38 fold enrichment (6-mer frequency, TF over GST control) in the test with ETV1; 1.33 fold enrichment (6-mer frequency, TF over GST control) with ERF; 1.45 fold enrichment (6-mer frequency, TF over GST control) in the test with ETV3L. Also, the binding signal was 1.4 fold enrichment (6-mer frequency, TF over GST control) with ETS2; 1.57 fold enrichment (6-mer frequency, TF over GST control) with SPDEF; 1.49 fold enrichment (6-mer frequency, TF over GST control) with ETV7; 1.51 fold enrichment (6-mer frequency, TF over GST control) with ELF5; 1.52 fold enrichment (6-mer frequency, TF over GST control) with ETV3; 1.53 fold enrichment (6-mer frequency, TF over GST control) in the test with ETV6.

These data come from article PMC7862700, “An all-to-all approach to the identification of sequence-specific readers for epigenetic DNA modifications on cytosine”.
